TAR Tat displ = TAR RNA-Tat peptide displacers, HIV-1, primary screen, biochemical, FRET, FAM/TAMRA-labeled Tat; HIV-1 TAR RNA, Tat peptide displacement FRET; hits give high values; z-score (concentration not given with the values); hit rate 0.6% among 100,000; active = z-score of 3 or more in at least 2 runs
CDC25B CDK2 inh = primary biochemical HTRF screen for blockers of M-phase inducer phosphatase 2 binding to CDK2/cyclin A. HTRF CDC25B-CDK2/CyclinA binding, anti-His/anti-Flag; hits give high values. AID 1259370, 2018. hit rate 0.72% among 94,000. z-score (test concentration not listed); in the data active = z-score above about 3.2
* marks the source's active call; other numbers are inactive results; · = no result shown. Compounds with a hit are over-represented: about 0.93% of the library has one in this group of screens.

SMILES | TAR Tat displ | CDC25B CDK2 inh
COC(=O)c1cc(C#N)c(Sc2ccc(C(F)(F)F)cc2[N+](=O)[O-])nc1C(OC)OC | · | -0.53
CC(C)Nc1cc(N2CCN(C)CC2)c2noc3c2c1C(=O)c1ccccc1-3 | 9.7* | 1.5
Nc1nc(NCc2ccco2)n[nH]1 | · | -0.49
Clc1ccccc1-n1ncc2c1ncn1nc(-c3ccccc3)nc21 | 6.9* | -2.4
Cc1ccc(Nc2nc(-c3ccc(O)cc3)cs2)nc1 | 1.9 | -1.6
O=C(CSc1n[nH]c(-c2ccncc2)n1)c1c[nH]c2ccccc12 | -0.52 | 6.8*
O=C(O)c1cc(O)c2c(c1)[C@@H]([C@H]1c3cc(C(=O)O)cc(O)c3C(=O)c3c(O[C@H]4O[C@H](CO)[C@@H](O)[C@H](O)[C@H]4O)cccc31)c1cccc(O[C@H]3O[C@H](CO)[C@@H](O)[C@H](O)[C@H]3O)c1C2=O | 22* | ·
N#CC1=C2SCC(O)(c3ccccc3)N2C(=O)CC1c1cccs1 (stereo unspecified) | · | -2.3
CCCCN1CCS(=O)(=O)c2c(Cl)c(N3CCOCC3)nc(Oc3ccc(F)cc3)c21 | 0.06 | 7.8
Cc1nc(N=Nc2ccc(C(=O)O)cc2)c(COP(=O)(O)O)c(C=O)c1O | · | -2.5
Cc1cc(C)cc(OCc2cc(=O)n3oc(C)cc3n2)c1 | 0.64 | -0.7
O=C(O)c1cc(Br)cc(C(=O)O)c1Cl | 2.2 | 1.1
O=C(CSc1ccsc1[N+](=O)[O-])Nc1ccc(Br)cc1F | 13* | 3.6
COc1ccc(OC)c(-c2nc(C(N)=O)c3[nH]c(=O)n(C4CCCCC4)c3n2)c1 | 0.25 | ·
COc1ccc(CCn2c(C)c3c(C)nn4cc(C)cc4c3c2C)cc1OC | 15* | 3.5
COc1ccc2c(c1)c1nnc(-c3ccccc3)c-1cn2Cc1ccccc1OC | 0.53 | 3.3
OCC1O[C@H]([S-])[C@@H](O)C(O)[C@@H]1O.[Au+] (stereo partly specified) | · | 19*
O=c1[nH]nc(-c2ccc(Br)cc2)nc1Cc1ccco1 | 0.65 | ·
O=C(O[C@@H]1Cc2c(O)cc(O)cc2O[C@@H]1c1cc(O)c(O)c(O)c1-c1c([C@H]2Oc3cc(O)cc(O)c3C[C@H]2OC(=O)c2cc(O)c(O)c(O)c2)cc(O)c(O)c1O)c1cc(O)c(O)c(O)c1 | 29* | ·
Cc1nn2c(=O)cc(COc3cccc(C)c3C)nc2s1 | -0.75 | -1
CCC(=O)N1c2cc(Cl)ccc2-n2c(nn(C(=O)CC)c2=O)N1C(=O)CC | · | -1
Cc1sc2c(c1C)CSC(C(=O)NCc1ccco1)=C2 | 3.6* | ·
Cn1c(/C=C/c2ccc3c(c2)OCO3)nc2ccccc2c1=O | 0.6 | 0.59
N#CC1=C2SCN(c3ccc(F)cc3)CN2C(=O)CC1c1cccc(Br)c1 (stereo unspecified) | -1.8 | 3.3*
Cc1nc(N2CCCCC2)c2c(C(=O)O)noc2n1 | 1.7 | 0.53
SMILES | TAR Tat displ | CDC25B CDK2 inh
CC1(C)CC(=O)C2=C(C1)Nc1ccccc1NC2c1cccc2ccccc12 (stereo unspecified) | · | 13*
COC(=O)c1sc2ccccc2c1Cl | 1.9 | 1.3
COc1ccc(-c2noc(CN3CCCCC3)n2)cc1OC | 2 | -0.8
Cc1c2c(=O)n(-c3nc4ccccc4s3)nc-2cc(O)n1CCc1cnc[nH]1 | 26* | -0.36
O=c1cc(O)c2sc3nc(-c4ccncc4)ccc3c2[nH]1 | 15* | 2.5
N#CC1=C2SCN(c3ccccc3F)CN2C(=O)CC1c1c(F)cccc1Cl (stereo unspecified) | -2 | -1.1
CCOC(=O)c1cnn(-c2ccccc2)c1NC(=O)CSc1nc2ccccc2s1 | · | 19*
CCOc1ccc(S(=O)(=O)Nc2cc3c(c4ccccc24)OC2(C3)N(C)c3ccccc3C2(C)C)cc1 (stereo unspecified) | · | 18*
NC(=O)CSc1nc(-c2ccc(Cl)cc2)nc2c1Cc1ccccc1O2 | -1.7 | -0.63
CC(C)=CCC/C(C)=C/CC/C(C)=C/CC/C(C)=C/CC/C(C)=C/CC/C(C)=C/CC/C(C)=C/CC/C(C)=C/CC/C(C)=C/CO | 32* | ·
CCOC(=O)c1ccc2nc(C(F)(F)F)nc(N3CCCCC3)c2c1 | 0.79 | 1.1
CCc1nn2cc(-c3ccccc3OC)nc2s1 | 2.5 | 0.07
CCN1CCN(c2cc(Nc3ccc4c(c3)OCO4)c3c4c(onc24)-c2ccccc2C3=O)CC1 | 1.1 | 1.2
Cc1ccc(N2CSC3=C(C#N)C(c4cccs4)CC(=O)N3C2)cc1C (stereo unspecified) | -1.5 | 6.2*
COC(=O)C1=C(OC(=O)CN2C(=O)CCC2=O)c2ccccc2S(=O)(=O)N1C | 0.59 | -2.2
Fc1ccc(-c2cn3c(n2)Cc2ccccc2C3)cc1 | · | 18*
CCCNS(=O)(=O)c1c(C)[nH]c(C)c1C(=O)OCC | 2.2 | ·
CCCOC(=O)c1cc(O)c(O)c(O)c1 | 26* | ·
Cc1cc(Br)ccc1NC(=O)OC(C)(C)C | · | -2.8
O=C(O)c1c[nH]c2ccc(S(=O)(=O)N3CCC(O)CC3)cc2c1=O | 0.26 | ·
CCN(CC)c1ncnc2c1c(-c1ccccc1)cn2-c1ccc(OC)cc1 | · | -1.4
O=C1CCCC2=C1C(c1cccs1)N(Cc1ccc(F)cc1)c1ccccc1N2 (stereo unspecified) | 0.02 | ·
Cc1nc(-n2cccc2)sc1C(=O)NCCN(C)C | 3.6 | -1.1
COc1cc(C2CC(=O)N3CN(c4ccc(C)c(C)c4)CSC3=C2C#N)ccc1O (stereo unspecified) | 1.6 | 0.52
COC(=O)c1ccc(N2CSC3=C(C#N)C(c4ccc(F)cc4)CC(=O)N3C2)cc1 (stereo unspecified) | -0.31 | 6.6*
SMILES | TAR Tat displ | CDC25B CDK2 inh
COc1cccc(C2C(C#N)=C3N=C(N)c4ccccc4N3C3=C2C(=O)CCC3)c1 (stereo unspecified) | -1.7 | -1.7
CCOC(=O)c1cnc2ccc(Br)cc2c1NCc1ccco1 | -1.2 | -3.2
Cc1ccccc1N1C(N)=NC(N)=NC1(C)C | · | -0.13
O=C(Nc1ccc(OCc2cc(=O)n3ccccc3n2)cc1)c1cccs1 | -2.6 | ·
CCNc1nc(N2CCN(CC)CC2)c2cnn(C)c2n1 | 1.6 | ·
CCOC(=O)C1CCCN(c2cc(NCC(C)C)c3c4c(onc24)-c2ccccc2C3=O)C1 (stereo unspecified) | 0.8 | -1.2
Cc1cccc(C2Nc3cccc4cccc(c34)N2)c1 | 4.3 | 0.56
O=C(O)c1cc(-c2ccccc2)nc2n[nH]c(-c3ccccc3)c12 | 0.44 | ·
CCCCNc1ncnc2sc(C(=O)O)c(C)c12 | 0.95 | ·
O=C(Nc1ccc(Br)cc1F)C1CCCN(S(=O)(=O)c2cccc3nsnc23)C1 (stereo unspecified) | 1.2 | -0.95
COc1cccc(C2C(C(=O)OC3CCCCC3)=C(C)NC3=C2C(=O)CC(C)(C)C3)c1 (stereo unspecified) | 1.7 | -3.7
O=C(/C=C/c1cccnc1)c1ccc[cH-]1.[Fe+2].c1cc[cH-]c1 | · | 15*
COc1ccc(C2c3c(oc4ccccc4c3=O)C(=O)N2c2nnc(C)s2)cc1OC (stereo unspecified) | 0.65 | 0.75
CC(C)OC(=O)c1ccc2[nH]c3c(c2c1)CCCC3 | -1.5 | 18*
Cc1cc(Br)c(NC(=S)NNCCC#N)c(Br)c1 | · | -1.5
O=C(Nc1ccc(-c2nc3ccccc3o2)cc1)c1nc(-n2cnnc2)ccc1Br | 7.2* | ·
